These results are taken from ChEMBL document CHEMBL2218924, “A broad activity screen in support of a chemogenomic map for kinase signalling research and drug discovery” (Biochem J, 2013).

Assay [1] deals with Tyrosine-protein kinase Fer (Homo sapiens) (UniProt P16591). Particulars: at 10 µM.
The target of assay [2] is Tyrosine-protein kinase Fes/Fps (Homo sapiens) (UniProt P07332). Particulars: at 1 µM.
Assay [3] shares this target. The note with it: at 10 µM.
For assay [4], the target named is Tyrosine-protein kinase Fgr (Homo sapiens) (UniProt P09769). Particulars: at 1 µM.
Tyrosine-protein kinase Fgr (Homo sapiens), sequence (P09769 2-529 limits assumed): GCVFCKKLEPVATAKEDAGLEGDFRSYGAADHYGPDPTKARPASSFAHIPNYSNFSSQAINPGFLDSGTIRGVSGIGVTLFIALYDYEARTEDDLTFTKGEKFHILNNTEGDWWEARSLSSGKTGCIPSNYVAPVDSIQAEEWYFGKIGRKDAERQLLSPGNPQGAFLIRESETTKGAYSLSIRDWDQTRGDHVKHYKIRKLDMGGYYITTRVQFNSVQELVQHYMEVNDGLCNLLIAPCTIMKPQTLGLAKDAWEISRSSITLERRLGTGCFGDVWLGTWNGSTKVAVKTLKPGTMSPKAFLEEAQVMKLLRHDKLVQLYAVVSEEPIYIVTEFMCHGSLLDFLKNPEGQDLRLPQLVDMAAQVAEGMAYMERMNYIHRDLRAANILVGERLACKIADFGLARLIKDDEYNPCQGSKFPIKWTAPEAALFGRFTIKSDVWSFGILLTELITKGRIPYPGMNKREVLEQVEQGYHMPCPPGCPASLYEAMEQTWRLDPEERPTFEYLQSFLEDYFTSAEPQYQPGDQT
The target is the same in assay [5]. The note with it: at 10 µM.
Assay [6] has as its target Vascular endothelial growth factor receptor 1 (Homo sapiens) (UniProt P17948). Particulars: at 1 µM.
Assay [7] has the same target. The note with it: at 10 µM.
For assay [8], the target named is Vascular endothelial growth factor receptor 3 (Homo sapiens) (UniProt P35916). Particulars: at 1 µM.
Assay [9] shares this target. Particulars: at 10 µM.
For assay [10], the target named is Macrophage colony-stimulating factor 1 receptor (Homo sapiens) (UniProt P07333). Particulars: at 1 µM.
Macrophage colony-stimulating factor 1 receptor (Homo sapiens), sequence (P07333 whole entry): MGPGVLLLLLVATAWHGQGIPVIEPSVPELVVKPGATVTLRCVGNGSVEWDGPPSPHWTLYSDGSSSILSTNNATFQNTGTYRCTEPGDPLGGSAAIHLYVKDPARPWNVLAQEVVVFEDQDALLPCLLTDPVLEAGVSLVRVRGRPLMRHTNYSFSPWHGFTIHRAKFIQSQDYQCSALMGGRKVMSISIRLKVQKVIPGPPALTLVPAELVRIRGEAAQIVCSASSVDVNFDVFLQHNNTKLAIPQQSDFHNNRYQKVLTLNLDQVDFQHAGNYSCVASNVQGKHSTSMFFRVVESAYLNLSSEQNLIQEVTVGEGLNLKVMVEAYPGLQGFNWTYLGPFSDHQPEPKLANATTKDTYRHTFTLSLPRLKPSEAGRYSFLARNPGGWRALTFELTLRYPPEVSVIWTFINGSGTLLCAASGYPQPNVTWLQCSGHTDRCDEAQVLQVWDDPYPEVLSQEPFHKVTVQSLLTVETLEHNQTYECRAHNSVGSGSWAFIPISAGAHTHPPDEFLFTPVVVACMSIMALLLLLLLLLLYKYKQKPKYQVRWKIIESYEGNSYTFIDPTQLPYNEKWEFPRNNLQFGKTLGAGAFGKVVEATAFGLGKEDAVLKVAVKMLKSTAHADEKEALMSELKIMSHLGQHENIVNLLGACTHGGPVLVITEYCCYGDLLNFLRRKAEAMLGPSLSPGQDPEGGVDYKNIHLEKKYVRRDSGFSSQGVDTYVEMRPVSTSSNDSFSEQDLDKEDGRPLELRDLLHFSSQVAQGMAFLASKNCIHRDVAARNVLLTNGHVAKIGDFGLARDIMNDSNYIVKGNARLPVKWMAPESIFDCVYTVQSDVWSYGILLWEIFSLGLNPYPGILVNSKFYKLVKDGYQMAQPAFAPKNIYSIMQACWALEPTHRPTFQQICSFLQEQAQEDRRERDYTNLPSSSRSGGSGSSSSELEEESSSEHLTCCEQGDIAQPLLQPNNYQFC
The target is the same in assay [11]. The note with it: at 10 µM.
Assay [12] addresses Tyrosine-protein kinase Fyn (Homo sapiens) (UniProt P06241). The note with it: at 10 µM.
The target of assay [13] is T1, Mitogen-activated protein kinase kinase kinase kinase 2 (Homo sapiens) (UniProt Q12851).
T1 sequence (whole entry): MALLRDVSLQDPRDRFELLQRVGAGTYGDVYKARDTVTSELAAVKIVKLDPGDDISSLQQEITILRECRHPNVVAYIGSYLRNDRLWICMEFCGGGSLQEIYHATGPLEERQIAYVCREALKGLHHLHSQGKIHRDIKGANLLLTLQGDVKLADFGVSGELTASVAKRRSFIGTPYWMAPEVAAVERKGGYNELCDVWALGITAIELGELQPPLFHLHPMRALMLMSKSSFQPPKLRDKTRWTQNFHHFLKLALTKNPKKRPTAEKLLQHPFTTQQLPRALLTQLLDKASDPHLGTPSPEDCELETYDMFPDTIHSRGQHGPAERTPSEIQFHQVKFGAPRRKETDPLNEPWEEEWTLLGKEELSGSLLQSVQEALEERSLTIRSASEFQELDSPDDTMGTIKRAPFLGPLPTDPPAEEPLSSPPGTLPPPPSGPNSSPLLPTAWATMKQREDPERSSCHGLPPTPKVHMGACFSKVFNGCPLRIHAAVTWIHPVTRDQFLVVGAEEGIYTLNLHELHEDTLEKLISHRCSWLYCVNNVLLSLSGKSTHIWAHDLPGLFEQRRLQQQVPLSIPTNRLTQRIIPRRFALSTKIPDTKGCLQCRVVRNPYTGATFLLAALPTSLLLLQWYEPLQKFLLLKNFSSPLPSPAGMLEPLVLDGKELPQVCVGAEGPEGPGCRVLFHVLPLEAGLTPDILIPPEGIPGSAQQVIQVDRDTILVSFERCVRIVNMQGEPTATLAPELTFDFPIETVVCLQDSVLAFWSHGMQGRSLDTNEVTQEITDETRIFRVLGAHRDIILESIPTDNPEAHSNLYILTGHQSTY
The note with it: at 1 µM.

Assay [14] has as its target G protein-coupled receptor kinase 5 (Homo sapiens) (UniProt P34947). The note with it: at 1 µM.
Assay [15] shares this target. The note with it: at 10 µM.
In assay [16] the target is G protein-coupled receptor kinase 6 (Homo sapiens) (UniProt P43250). The note with it: at 1 µM.
G protein-coupled receptor kinase 6 (Homo sapiens), sequence (P43250 whole entry, looked up): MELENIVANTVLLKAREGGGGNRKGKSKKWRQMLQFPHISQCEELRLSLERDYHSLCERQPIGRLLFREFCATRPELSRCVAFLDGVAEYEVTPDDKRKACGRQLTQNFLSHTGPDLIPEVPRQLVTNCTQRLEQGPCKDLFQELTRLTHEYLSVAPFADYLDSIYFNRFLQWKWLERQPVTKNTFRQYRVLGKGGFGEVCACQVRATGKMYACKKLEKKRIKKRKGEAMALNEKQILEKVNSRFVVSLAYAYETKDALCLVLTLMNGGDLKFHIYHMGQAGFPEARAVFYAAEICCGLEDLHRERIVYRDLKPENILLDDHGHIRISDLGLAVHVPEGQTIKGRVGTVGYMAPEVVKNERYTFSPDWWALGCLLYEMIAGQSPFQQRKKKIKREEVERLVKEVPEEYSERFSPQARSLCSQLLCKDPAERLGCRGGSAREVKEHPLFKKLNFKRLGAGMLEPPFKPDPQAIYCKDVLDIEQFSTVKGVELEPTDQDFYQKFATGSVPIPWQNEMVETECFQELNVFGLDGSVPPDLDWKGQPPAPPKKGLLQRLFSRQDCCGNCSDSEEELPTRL
The target in assay [17] is Receptor-type tyrosine-protein kinase FLT3 (Homo sapiens) (UniProt P36888). Particulars: at 1 µM.
Receptor-type tyrosine-protein kinase FLT3 (Homo sapiens), sequence (P36888 whole entry): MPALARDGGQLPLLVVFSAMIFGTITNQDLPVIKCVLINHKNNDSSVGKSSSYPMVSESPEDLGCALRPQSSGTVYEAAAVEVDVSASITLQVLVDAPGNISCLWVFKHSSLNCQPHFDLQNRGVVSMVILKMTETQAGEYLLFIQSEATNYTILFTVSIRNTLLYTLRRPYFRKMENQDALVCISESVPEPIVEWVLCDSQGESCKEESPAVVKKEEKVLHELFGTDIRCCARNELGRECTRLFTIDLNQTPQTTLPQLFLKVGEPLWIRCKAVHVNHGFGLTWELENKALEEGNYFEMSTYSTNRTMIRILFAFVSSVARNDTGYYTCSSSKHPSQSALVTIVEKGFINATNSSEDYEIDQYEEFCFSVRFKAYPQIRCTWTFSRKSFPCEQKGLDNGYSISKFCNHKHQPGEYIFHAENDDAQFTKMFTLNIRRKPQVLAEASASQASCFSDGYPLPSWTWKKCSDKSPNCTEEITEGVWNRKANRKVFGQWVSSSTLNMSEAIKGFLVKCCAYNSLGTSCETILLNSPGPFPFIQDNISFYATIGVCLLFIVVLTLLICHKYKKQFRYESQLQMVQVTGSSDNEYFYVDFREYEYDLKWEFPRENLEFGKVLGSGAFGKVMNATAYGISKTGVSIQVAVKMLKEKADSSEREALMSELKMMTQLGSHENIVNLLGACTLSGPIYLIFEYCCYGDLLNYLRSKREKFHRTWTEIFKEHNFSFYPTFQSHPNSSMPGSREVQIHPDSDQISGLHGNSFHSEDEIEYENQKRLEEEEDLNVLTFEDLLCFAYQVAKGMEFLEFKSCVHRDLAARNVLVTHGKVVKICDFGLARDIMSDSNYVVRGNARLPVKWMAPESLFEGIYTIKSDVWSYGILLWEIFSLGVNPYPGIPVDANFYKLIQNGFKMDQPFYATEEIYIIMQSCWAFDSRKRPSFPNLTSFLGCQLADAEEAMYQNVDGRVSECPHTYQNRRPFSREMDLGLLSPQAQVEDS
The target is the same in assay [18]. Particulars: at 10 µM.
For assay [19], the target named is Tyrosine-protein kinase Fyn (Homo sapiens) (UniProt P06241). Particulars: at 1 µM.
Tyrosine-protein kinase Fyn (Homo sapiens), sequence (P06241 2-537 limits assumed): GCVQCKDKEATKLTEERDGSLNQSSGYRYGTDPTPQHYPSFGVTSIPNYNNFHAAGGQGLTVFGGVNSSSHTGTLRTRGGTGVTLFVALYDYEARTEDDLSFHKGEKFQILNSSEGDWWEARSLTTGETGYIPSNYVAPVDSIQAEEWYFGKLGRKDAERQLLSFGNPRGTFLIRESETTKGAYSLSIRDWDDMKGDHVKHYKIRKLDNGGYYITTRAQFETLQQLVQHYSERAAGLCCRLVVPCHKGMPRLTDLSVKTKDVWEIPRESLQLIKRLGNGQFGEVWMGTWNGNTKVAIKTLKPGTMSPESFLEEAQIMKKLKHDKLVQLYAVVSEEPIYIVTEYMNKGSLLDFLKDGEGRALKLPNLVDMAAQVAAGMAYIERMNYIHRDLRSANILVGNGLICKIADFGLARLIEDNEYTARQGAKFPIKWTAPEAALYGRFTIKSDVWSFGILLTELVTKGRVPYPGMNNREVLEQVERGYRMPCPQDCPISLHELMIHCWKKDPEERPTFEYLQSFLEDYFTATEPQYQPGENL
The target of assay [20] is T1, Mitogen-activated protein kinase kinase kinase kinase 2 (Homo sapiens). Particulars: at 10 µM.

Tyrosine-protein kinase Fes/Fps (Homo sapiens), sequence (P07332 whole entry): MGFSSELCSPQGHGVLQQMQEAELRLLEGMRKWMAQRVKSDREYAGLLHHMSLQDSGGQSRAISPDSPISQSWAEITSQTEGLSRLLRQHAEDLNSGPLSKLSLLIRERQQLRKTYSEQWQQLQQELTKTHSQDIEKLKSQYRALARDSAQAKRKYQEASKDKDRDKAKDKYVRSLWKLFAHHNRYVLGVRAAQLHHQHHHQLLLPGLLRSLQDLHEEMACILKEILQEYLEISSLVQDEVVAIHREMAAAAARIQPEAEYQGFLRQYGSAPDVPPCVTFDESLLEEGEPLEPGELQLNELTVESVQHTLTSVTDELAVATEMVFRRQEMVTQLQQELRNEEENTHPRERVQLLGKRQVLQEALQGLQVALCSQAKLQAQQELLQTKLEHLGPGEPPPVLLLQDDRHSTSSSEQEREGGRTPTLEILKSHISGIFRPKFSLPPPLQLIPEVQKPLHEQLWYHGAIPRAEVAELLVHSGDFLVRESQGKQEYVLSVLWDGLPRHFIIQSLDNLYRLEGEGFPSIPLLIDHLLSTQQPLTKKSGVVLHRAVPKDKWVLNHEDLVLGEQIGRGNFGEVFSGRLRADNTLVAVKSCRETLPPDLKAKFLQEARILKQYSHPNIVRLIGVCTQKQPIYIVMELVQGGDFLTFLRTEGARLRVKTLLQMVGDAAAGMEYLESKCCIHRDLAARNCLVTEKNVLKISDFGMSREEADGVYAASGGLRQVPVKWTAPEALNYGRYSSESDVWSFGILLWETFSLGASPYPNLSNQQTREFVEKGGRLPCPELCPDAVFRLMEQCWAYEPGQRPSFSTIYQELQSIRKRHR
G protein-coupled receptor kinase 5 (Homo sapiens), sequence (P34947 whole entry, looked up): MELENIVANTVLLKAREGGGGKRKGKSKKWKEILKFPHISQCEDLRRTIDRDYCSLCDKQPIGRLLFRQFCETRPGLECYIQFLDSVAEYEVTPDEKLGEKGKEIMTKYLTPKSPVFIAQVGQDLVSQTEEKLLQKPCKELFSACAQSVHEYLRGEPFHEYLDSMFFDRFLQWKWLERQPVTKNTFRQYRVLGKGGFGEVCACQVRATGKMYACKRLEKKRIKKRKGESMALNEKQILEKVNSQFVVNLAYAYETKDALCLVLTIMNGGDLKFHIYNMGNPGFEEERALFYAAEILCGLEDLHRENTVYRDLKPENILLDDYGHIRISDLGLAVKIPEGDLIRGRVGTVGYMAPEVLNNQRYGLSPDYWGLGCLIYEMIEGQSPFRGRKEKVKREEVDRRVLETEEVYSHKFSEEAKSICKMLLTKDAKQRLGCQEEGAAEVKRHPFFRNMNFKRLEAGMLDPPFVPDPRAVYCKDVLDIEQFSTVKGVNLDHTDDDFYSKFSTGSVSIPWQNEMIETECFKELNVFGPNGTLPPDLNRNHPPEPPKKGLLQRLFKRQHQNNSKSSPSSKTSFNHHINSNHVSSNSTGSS

Take `CC(C)(C)c1cc(C=C(C#N)C#N)cc(Br)c1O`: the residual activity in [1] is 107%; in [2] it was 125%; in [3] it was 98%; in assay [4] it was 113%; in assay [5], 96%; in assay [6], 102%. The residual activity was determined as 82% in assay [7]; 96% in assay [8]; 83% in assay [9]; 97% in [10]; 76% in assay [11]; 15% in [12]. The residual activity in assay [13] is 113%; in assay [14], 120%; in [15] it was 100%; in [16] it was 106%.
Turning to `O=C(c1cc2cc(O)ccc2[nH]1)c1cc2cc(O)ccc2[nH]1`, in assay [14], the residual activity is 79%.
On the same count and under the same terms, the figure for `CCCCc1c(-c2ccc(OC)cc2)[nH]c2nccnc12` is 88%; for `O=C1NC(=O)C(c2cn(CCCn3ccnc3)c3ccccc23)=C1Nc1ccccc1` it is 78%.
`COc1cc(OC)c(/C=C2\C(=O)Nc3ccccc32)c(OC)c1`: the residual activity in assay [1] turned out to be 94%; in assay [2], 102%; in [3], 92%; in assay [4], 86%; in [5], 76%; in [6], 92%. For the same compound, the residual activity in assay [7] came out at 94%; in assay [17], 83%; in assay [18], 72%; in [8] it was 76%; in assay [9], 74%; in [10], 87%. Further, the residual activity was 69% in assay [11]; 70% in assay [19]; 68% in assay [12]; 95% in assay [13]; 86% in assay [20]; 101% in [14]. Further, the figures for the residual activity in [15] and in [16] were 99% and 89%, respectively.
In the case of `O=[N+]([O-])/C=C/c1ccc2c(c1)OCO2`, the residual activity in assay [1] turned out to be 98%; in assay [2], 113%; in [3] it was 77%; in [4] it was 90%; in [5] it was 92%; in [6] it was 97%. In addition, the residual activity in assay [7] is 91%; in [17], 95%; in [18], 69%; in [8], 88%; in [9], 95%; in assay [10], 87%. Besides, the residual activity in assay [11] stood at 100%; in assay [19], 105%; in assay [12], 92%; in [13] it was 92%; in assay [20] it was 86%; in [14], 106%. In addition, the residual activity stood at 91% in assay [15] and 105% in [16].
Turning to `Nc1nc(Nc2ccc(S(N)(=O)=O)cc2)nn1C(=S)Nc1c(F)cccc1F`, in assay [14], the residual activity stood at 77%.
As to `COc1ccc2c(c[n+](C)c3c4cc5c(cc4ccc23)OCO5)c1OC`, the residual activity in [1] was found to be 80%; in assay [2] it was 121%; in assay [3], 76%; in [5], 77%; in [6] it was 96%; in [7], 47%. Further, the residual activity in assay [17] was 92%; in [18], 75%; in [8], 85%; in assay [9], 62%; in assay [10], 87%; in [11], 74%. The residual activity in [19] is 92%; in assay [12], 63%; in assay [20], 72%; in assay [15], 82%; in [16] it was 96%.
